Screening data from PubChem BioAssay.
In the library only some 10% were active in any assay of this set; here they are far more common.
HPGD block: inhibitors of human 15-hydroxyprostaglandin dehydrogenase (HPGD). AID 894. Potency, µM, hits mostly inhibitors. 150,000 tested, 4.3% active. purified HPGD, NADH fluorescence kinetic, PGE2 substrate. P15428
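20 nM HPGD preincubated 15 min at room temperature with compound in 50 mM Tris-HCl pH 8, 0.01% Tween 20. Started with 1 mM NAD+ and 30 uM prostaglandin E2; NADH fluorescence (360/450 nm) read 5 times over 30-s intervals, last minus first.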
Lamin A splicing: changes lamin A minigene splicing in HeLa cells; HeLa LMNA splicing GFP/RFP minigene ratio, 48 h; Potency, µM (titrated, usually from 46.1 µM), actives largely listed as inhibitors; 200,000 tested, 0.01% active; AID 1487; active means well fitted inhibition curve with a large enough effect in the signal ratio, with a control signal flat, not every such curve was filed as active; inconclusive means small, poorly fitted or top-dose-only effect, or effect the other way, or a change in a side signal; the % refers to the signal ratio
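Read-out is the ratio of GFP to DsRed2 object intensity, acquired by 488 nm laser-scanning cytometry on HeLa lamin A-EGFP minigene reporter cells. Compound incubation 48 hrs at 37 °C in Opti-MEM with 2% FBS; DMSO 0.5% final.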
ALDH1A1 inh: ALDH1A1 (human) enzyme inhibition; P00352; Purified ALDH1A1, NADH fluorescence, propionaldehyde substrate; Potency, µM (series often up to 75.3 µM), actives largely listed as inhibitors; 220,000 tested, 7.3% active
Target sequence (P00352 whole entry, looked up): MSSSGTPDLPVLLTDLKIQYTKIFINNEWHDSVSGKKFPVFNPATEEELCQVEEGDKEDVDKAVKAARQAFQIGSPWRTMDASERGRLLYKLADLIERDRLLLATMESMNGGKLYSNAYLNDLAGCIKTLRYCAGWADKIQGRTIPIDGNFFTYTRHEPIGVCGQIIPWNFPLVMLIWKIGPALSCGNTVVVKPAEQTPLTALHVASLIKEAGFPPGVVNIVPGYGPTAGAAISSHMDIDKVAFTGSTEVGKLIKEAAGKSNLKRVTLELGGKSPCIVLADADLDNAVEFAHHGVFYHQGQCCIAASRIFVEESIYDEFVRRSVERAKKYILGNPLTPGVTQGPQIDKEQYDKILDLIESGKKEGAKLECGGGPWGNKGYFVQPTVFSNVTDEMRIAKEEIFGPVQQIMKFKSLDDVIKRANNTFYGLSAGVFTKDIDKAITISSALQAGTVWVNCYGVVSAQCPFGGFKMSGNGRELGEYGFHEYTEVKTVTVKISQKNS
PNC inhibitor: inhibitors of perinucleolar compartment assembly | PC3M PTB-GFP, PNC prevalence imaging, 16 h; active compounds read low | activity change (PNC), negative = inhibition, % at 10 µM | 140,000 tested, 3.1% active | AID 2417;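 active means readout at or below -70, meaning at least 70% loss of cells showing the perinucleolar compartment, a nuclear body marking cancer cells; inconclusive means readout between -30 and a set limit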
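Read-out is percentage of cells bearing a perinucleolar compartment, from automated 20x imaging of fixed, Hoechst-stained PC3M PTB-GFP cells. Cells were seeded 4 h, then exposed 16 h to compound (23 nl of library stock) in duplicate plates.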
KinaseGlo FLuc: Kinase-Glo luciferase inhibition (counter-screen); Potency, µM (highest dose often 38.3 µM), hits mostly inhibitors; Q27757; Kinase-Glo luciferase, ATP luminescence, 8 min; 200,000 tested, 0.28% active; active means well fitted inhibition curve with a large enough effect; inconclusive means small, poorly fitted or top-dose-only effect; further: nearly all actives have a fitted effect of over 60% in size
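Recombinant Kinase-Glo luciferase, 10 uM ATP (linear range), luciferin; imidazole pH 7.2 / KCl / MgCl2 / Tween / BSA buffer; 8 min RT; luminescence.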
Numbers stand for hits; [ ] = remark or other dose. Unless noted, the call rests on the fitted dose curve; in most records, active means well fitted inhibition curve with a large enough effect (not every such curve was filed as active); inconclusive means small, poorly fitted or top-dose-only effect, or another doubt; inactive means no such curve, though single readings can be large or run the other way.

Screening CCN(CC)c1ccc(C2C(C(=O)OC(C)C)C(=O)CC(C)(O)C2C(=O)OC(C)C)cc1 (centres undefined) returned HPGD block inactive, Lamin A splicing inconclusive, ALDH1A1 inh inactive, PNC inhibitor -113 and KinaseGlo FLuc inactive.
For COc1ccc(C2C3=C(CC(C)(C)CC3=O)Nc3c2c(=O)[nH]c(=O)n3Cc2ccccc2)cc1OC (centres undefined) the results were HPGD block inconclusive, Lamin A splicing inactive, ALDH1A1 inh inactive, PNC inhibitor -84.6 and KinaseGlo FLuc inactive.
`Cc1nn(-c2ccc(C(=O)Nc3nnc(C4CC4)s3)cc2)c(C)c1Cl` gave HPGD block inactive, Lamin A splicing inactive, ALDH1A1 inh inactive, PNC inhibitor inconclusive and KinaseGlo FLuc inactive.
CC1(C)S[C@@H]2[C@H](NC(=O)[C@@H](N)c3ccccc3)C(=O)N2[C@H]1C(=O)O[C@H]1OC(=O)c2ccccc21 was read as HPGD block inconclusive, Lamin A splicing inconclusive, ALDH1A1 inh 2.82µM and KinaseGlo FLuc inactive.
For Cc1ccc(-n2cccc2/C=C2/C(=N)N3C(=NC2=O)SN=C3S(C)(=O)=O)cc1 the results were Lamin A splicing inconclusive, ALDH1A1 inh inconclusive and KinaseGlo FLuc inactive.
`O=c1[nH]c2cc3c(cc2cc1C(c1nnnn1Cc1ccccc1)N1CCCCCC1)OCCO3` (centres undefined) gave HPGD block inactive, Lamin A splicing inactive, ALDH1A1 inh inconclusive, PNC inhibitor inactive and KinaseGlo FLuc inactive.
Screening COc1ncc2nc(-c3ccc(F)cc3)c(=O)n(C)c2n1 returned Lamin A splicing inactive and ALDH1A1 inh inconclusive.
Screening N#CCCn1cc(C(N)=O)c(-c2cccs2)n1 returned ALDH1A1 inh inactive and KinaseGlo FLuc inactive.
Nc1nc(SCC(=O)c2ccc(Br)cc2)c2[nH]cnc2n1 was read as HPGD block inactive, ALDH1A1 inh inactive[13.5 µM] and KinaseGlo FLuc inactive[7.66 µM].
CCCn1c(N2CCN(CC(=O)Nc3ccc4c(c3)OCCO4)CC2)nc2ccccc21 was read as HPGD block inactive, Lamin A splicing inactive, ALDH1A1 inh 25µM, PNC inhibitor inactive and KinaseGlo FLuc inactive.
Cc1cc2n(n1)SC(Nc1ccc(F)c(Cl)c1)N2 (centres undefined) was read as HPGD block inactive, Lamin A splicing inconclusive, ALDH1A1 inh 2.8µM, PNC inhibitor inactive and KinaseGlo FLuc inactive.
`S=c1[nH]nc(-c2cccc(Br)c2)o1` gave HPGD block inactive, Lamin A splicing inactive, ALDH1A1 inh 6.3µM, PNC inhibitor inconclusive and KinaseGlo FLuc inactive.
`CC(C)CNC1=CC(=O)CC(c2ccco2)C1` (centres undefined) gave HPGD block inactive, Lamin A splicing inactive, ALDH1A1 inh 14µM, PNC inhibitor -81 and KinaseGlo FLuc inactive.
`CC(C)Oc1ccc(CNC(=O)c2ccc3c(c2)nc2n3CCOC2)cc1` gave Lamin A splicing inactive.
For COCc1cc(C)nc2sc(C(=O)N3CCCC3)c(N)c12 the results were HPGD block 2.5µM, Lamin A splicing inactive, ALDH1A1 inh inconclusive, PNC inhibitor -117 and KinaseGlo FLuc inactive.
Fc1ccc(Nc2nc(-c3ccncc3)cs2)cc1 was read as Lamin A splicing inconclusive, ALDH1A1 inh inactive and KinaseGlo FLuc inactive.
For O=C1COc2ccc(C(=O)CSc3nnnn3-c3ccccc3)cc2N1 the results were HPGD block inactive, Lamin A splicing inactive, ALDH1A1 inh 5.01µM, PNC inhibitor inconclusive and KinaseGlo FLuc inactive.
Screening Cc1ccc(C(=O)Nc2sc(C)c(-c3ccccc3)c2C(N)=O)cc1[N+](=O)[O-] returned HPGD block 25µM, Lamin A splicing inactive, ALDH1A1 inh 10µM, PNC inhibitor inactive and KinaseGlo FLuc inactive.
NCCC(O)C(=O)NC1C[C@@H](N)[C@H](O[C@@H]2OC(CN)C(O)C(O)C2O)C(O)[C@H]1O[C@H]1OC(CO)C(O)C(N)C1O (some centres undefined) was read as HPGD block inactive, ALDH1A1 inh inactive and KinaseGlo FLuc inactive.
`CN(C)S(=O)(=O)c1ccc2c(c1)nc(CCC(=O)Nc1ccc3c(c1)OCO3)n2C` gave HPGD block inactive, Lamin A splicing inconclusive, ALDH1A1 inh 5.01µM, PNC inhibitor inactive and KinaseGlo FLuc inactive.
`CC(C)[C@@H](OCc1ccccc1)[C@H](C)/C=N\O[C@@H](C)c1cn([C@@H]2COC[C@@H]2O)nn1` gave ALDH1A1 inh inactive[13.5 µM].
Screening COc1ccc(C(=O)NCC(=O)OCC(=O)c2ccc3c(c2)OCCO3)cc1 returned HPGD block inactive, Lamin A splicing inactive, ALDH1A1 inh 7.94µM, PNC inhibitor inactive and KinaseGlo FLuc inactive.
For N/C(=N\OC(=O)c1cccs1)c1cccc(Br)c1 the results were Lamin A splicing inactive, ALDH1A1 inh inactive and KinaseGlo FLuc inconclusive.
COc1ccc(C(N)=S)cc1 was read as HPGD block inactive, Lamin A splicing inactive, ALDH1A1 inh inactive, PNC inhibitor inactive and KinaseGlo FLuc inactive.
For NS(=O)(=O)c1ccc(NC(=O)C2C3C=CC(C3)C2C(=O)O)cc1 (centres undefined) the results were Lamin A splicing inactive, ALDH1A1 inh inconclusive and KinaseGlo FLuc inactive.
For CN(CC(=O)Nc1ccc(N2CCOCC2)cc1)Cc1cc(=O)n2ccsc2n1 the results were Lamin A splicing inactive[9.22 µM], ALDH1A1 inh inconclusive and KinaseGlo FLuc inactive.
Screening NC(=O)CSc1nccn1Cc1ccccc1 returned ALDH1A1 inh 10µM and KinaseGlo FLuc inactive.
Screening O=C(OCc1ccc2c(c1)OCO2)c1cccc(S(=O)(=O)N2CCCCC2)c1 returned HPGD block inconclusive, Lamin A splicing inactive, ALDH1A1 inh 7.08µM, PNC inhibitor inactive and KinaseGlo FLuc inactive.
COc1ccc(CNc2cc(-c3ccccc3C)ncn2)c(OC)c1 was read as Lamin A splicing inconclusive and ALDH1A1 inh inactive.
Screening Cc1ccc(SCC(=O)N(Cc2nc(-c3ccccc3)no2)C(C)C)cc1 returned HPGD block inactive, Lamin A splicing inactive, ALDH1A1 inh 25.1µM, PNC inhibitor inactive and KinaseGlo FLuc inactive.
`CCn1cnc2sc(C(=O)N(Cc3ccc(N(C)C)cc3)Cc3ccco3)c(C)c2c1=O` gave HPGD block inactive, Lamin A splicing inconclusive, ALDH1A1 inh 8.9µM, PNC inhibitor inconclusive and KinaseGlo FLuc inactive.
For Cc1cccc(CNS(=O)(=O)c2ccc(-c3coc(C)n3)cc2)c1 the results were Lamin A splicing inactive.
For CCOC(=O)C1=C(N)Oc2ccc(Br)cc2[C@@H]1[C@@H](C#N)C(=O)OCC the results were HPGD block inactive, ALDH1A1 inh inconclusive and KinaseGlo FLuc inactive.
Screening Cn1cnc(S(=O)(=O)N2CCC(C(=O)Nc3ccc(OC(F)(F)F)cc3)CC2)c1 returned Lamin A splicing inactive.
`CC(C)N=c1scc(-c2cccs2)n1/N=C/c1ccc(O)c(O)c1O` gave HPGD block inconclusive, Lamin A splicing inconclusive, ALDH1A1 inh inconclusive, PNC inhibitor inconclusive and KinaseGlo FLuc inactive.
O=C1C2C3C=CC(C2C(=O)N1CN1CCOCC1)C1C2C(=O)N(CN4CCOCC4)C(=O)C2C31 (centres undefined) was read as HPGD block inactive, ALDH1A1 inh inactive[13.5 µM] and KinaseGlo FLuc inactive[7.66 µM].
For CC1(C)CC(=O)C(C=Nc2ccc(N)cc2)=C(O)C1 the results were ALDH1A1 inh 11.2µM and KinaseGlo FLuc inactive.
